# Among all 13,000 compounds or so, about 3,200 (25%) showed an effect of 50% or more. The list shows a part of the results.
# Test system: P. falciparum stage V gametocytes
# Parameters: BacTiter-Glo ATP luminescence viability of purified stage V gametocytes in 384-well plates, per cent inhibition versus DMSO
# Conditions: 48 h, 5 µM; inhibitor
row,SMILES,% Inhibition
1,O=C(NCCc1ccccc1)[C@H](Cc1ccccc1)Nc1ccnc(NCC2CCCCC2)n1 [TCMDC-134711],29.07%
2,Cc1onc(-c2ccccc2)c1-c1nc(NCc2ccccc2Cl)no1 [TCMDC-134205],-12.6%
3,CCN(CC)CCN(Cc1ccc(-c2ccc(C(F)(F)F)cc2)cc1)C(=O)Cn1c(CCc2cccc(C#N)c2)nc(=O)c2ccccc21 [TCMDC-140980],54.63%
4,CCOc1ccc(C(=O)Nc2cc(Cl)ccc2O)cc1Cl [TCMDC-123684],-34.32%
5,O=C(c1ccc(-c2ccc(-c3nc4cc(C(F)(F)F)ccc4[nH]3)s2)cc1)N1CCCCC1CN1CCC(O)C1 (centres unmarked) [TCMDC-132342],-28.43%
6,Cc1cccc2nc(-c3cccc(-c4cccc(C(=O)NCc5nccn5C)c4)c3)[nH]c12 [TCMDC-132355],-47.29%
7,Cc1cc(-c2cnc(N)c(-c3ccc(N4CCN(C)CC4)nc3)c2)cc(C)c1O [TCMDC-133346],-63.65%
8,CCCc1ccc(S(=O)(=O)NC2CCN(C(=O)Nc3ccc(I)cc3)CC2)cc1 [TCMDC-139436],4.903%
9,NCC(NC(=O)c1ccc(-c2c[nH]c3ncccc23)s1)c1ccccc1 (stereo not drawn) [TCMDC-134154],-44.12%
10,CCCN1CCN(CC(O)CNC(=O)Nc2ccc(Cl)cc2)CC1 (centres unmarked) [TCMDC-134645],-0.7262%
11,CC(NCCC1CCC(NC(=O)N[C@H](C)C(O)(c2ccccc2)c2ccccc2)CC1)c1cccc2ccccc12 (some centres unmarked) [TCMDC-136378],64.1%
12,O=C(Nc1ccccc1F)NC1CCN(c2ccnc(Nc3ccc(F)cc3)n2)C1 (stereo not drawn) [TCMDC-133603],-76.2%
13,CCNc1nc(OCC(F)(F)F)nc(N(c2ccccc2)c2ccccc2)n1 [TCMDC-125801],-11.7%
14,Oc1ccc(CN2CCC(N3CCN(CCc4ccccc4)CC3)C(O)C2)cc1Cl (centres unmarked) [TCMDC-124627],21.13%
15,O=C(c1ccccc1[N+](=O)[O-])N(Cc1ccccc1)c1ccccn1 [TCMDC-125748],16.59%
16,O=C(NCCCCCN1CCCN(C(=O)Nc2ccc(Cl)c(C(F)(F)F)c2)CC1)C1CC1c1ccc(Cl)c(Cl)c1 (centres unmarked) [TCMDC-136255],-20.94%
17,COc1ccc2nc(C)cc(Nc3ccc(Oc4ccc(Cl)cc4)c(Cl)c3)c2c1 [TCMDC-123477],-13.35%
18,Cc1cc(N2CCCC2)nc(Nc2ccc(NC(=O)c3ccccc3C)cc2)n1 [TCMDC-124711],-8.542%
19,Cc1sc(CNCCCNc2cc(=O)c3ccccc3[nH]2)c(C(F)(F)F)c1C [TCMDC-140906],5.874%
20,c1ccc(-c2nc(NC3CCCCC3)cc(C3CC3)n2)nc1 [TCMDC-125825],105.2%
21,Cc1ccc(CN2CCCN(Cc3cccc(C(=O)Nc4ccc(C(C)(C)C)cc4)c3)CC2)s1 [TCMDC-135991],-86.63%
22,CCCCCCCc1c(C)[nH]c2ccccc2c1=O [TCMDC-137425],37.94%
23,Cc1nc2nc(N)nc(N)c2c(C)c1Cc1ccccc1Cl [TCMDC-137668],-12.71%

row,SMILES,% Inhibition
1,Cn1cncc1C(=O)NC1CCN(c2ccnc(Nc3ccc(F)cc3)n2)C1 (centres unmarked) [TCMDC-133600],-9.129%
2,CC(=O)Nc1cccc(/C=C/C(=O)N2CCC(N3CCCCC3)CC2)c1 [TCMDC-141128],9.67%
3,COc1ccc2c(=O)c(I)c(C)[nH]c2c1 [TCMDC-138141],64.56%
4,COC(=O)c1ccc(CC(C)NCC(O)c2cccc(OCc3ccccc3)c2)cc1 (centres unmarked) [TCMDC-131486],29.25%
5,COc1ccc2ncc(F)c(CCN3C[C@H](CNCc4cc(F)c5c(c4)NC(=O)CO5)[C@H](O)C3)c2n1 [TCMDC-136203],28.74%
6,C#CCN(Cc1ccc2nc(N)[nH]c(=O)c2c1)c1ccc(C(=O)N[C@@H](CCC(=O)O)C(=O)O)cc1 [TCMDC-131823],-7.091%
7,COc1ccc(-c2ccc(NC(=O)c3cccs3)cc2)cc1CN1CCCN(C)CC1 [TCMDC-132509],-9.366%
8,O=c1cnc2ccc(F)cc2n1CCN1CCC(NCc2cc(-c3ccccc3)cs2)CC1 [TCMDC-135134],-21.73%
9,CCn1c(SCC(=O)Nc2cc(C(F)(F)F)ccc2Cl)nc2ccccc2c1=O [TCMDC-125426],3.057%
10,CC[C@H]1CN2CC[C@@H]1C[C@H]2[C@H](O)c1cc(-c2cccnc2)nc2ccc(OC)cc12 [TCMDC-141335],-21.27%
11,CC1CCC(NC(=O)c2nn(-c3ccc(Cl)cc3)c(=O)c3ccccc23)CC1 (centres unmarked) [TCMDC-124775],-0.9327%
12,Cc1cccc2[nH]c(-c3cccc(-c4ccc(NC(=O)Nc5ccc(F)c(F)c5F)cc4)c3)nc12 [TCMDC-133225],-8.037%
13,Cc1nc(-c2cccc3c(NC(=O)N4CCc5cc6nccc(N7CCN(C)CC7)c6cc54)cccc23)no1 [TCMDC-139370],-51.93%
14,COc1cc(Cc2cnc(N)nc2N)cc(OCCCCCCC(=O)O)c1OC [TCMDC-137630],-3.564%
15,O=C(COc1ccc(Cl)c(Cl)c1)NCCCCCN1CCCN(C(=O)Nc2ccc(Cl)c(Cl)c2)CC1 [TCMDC-136292],72.04%
16,CCC(=O)c1cc(C(=O)NCCc2cccc(OC)c2)ccc1OC [TCMDC-140139],9.268%
17,Oc1ccc2ccccc2c1C=NNc1nc(Nc2ccccc2)nc(Nc2ccccc2)n1 [TCMDC-125790],78.83%
18,N#Cc1cccc(NC(=O)NC2CCN(CCCCCNC(=O)C3CC3c3ccc(Cl)c(Cl)c3)CC2)c1 (stereo not drawn) [TCMDC-136250],5.084%
19,CCN(CC)CCN(Cc1ccc(-c2ccc(C(F)(F)F)cc2)cc1)C(=O)Cn1c(/C=C/c2ccco2)nc(=O)c2ccccc21 [TCMDC-140939],82.58%
20,CCOc1ccc2nc(C)cc(NN=Cc3cccc(C)n3)c2c1 [TCMDC-142050],48.92%
21,CSCCC(C(=O)O)N1C(=O)c2ccccc2C1=O (stereo not drawn) [TCMDC-125514],-25.71%
22,CCC(Cc1cnc2nc(N)nc(N)c2n1)c1ccc(C(=O)O)cc1 (centres unmarked) [TCMDC-137331],24.52%
23,OC(Cn1ccnc1)(c1ccc(Cl)cc1Cl)C1CCCCC1 (centres unmarked) [TCMDC-132084],-1.887%

row,SMILES,% Inhibition
1,O=C(NC1CCN(CCC(NC(=O)c2ccccc2)c2ccc(Cl)c(Cl)c2)CC1)c1ccc(Cl)cc1 (centres unmarked) [TCMDC-141712],-1.186%
2,Cc1[nH]c(C)c(-c2ccc(-c3cccc(OC(F)(F)F)c3)nc2)c(=O)c1Cl [TCMDC-136286],5.058%
3,COc1cccc([C@@H](CC(=O)Nc2cc(C(F)(F)F)ccc2OC)Nc2ccc(C#N)c3ccccc23)c1 [TCMDC-132309],11.85%
4,CCN1CCCC1CNC(=O)c1cc2c(-c3ccc(Cl)cc3)nn(C)c2s1 (centres unmarked) [TCMDC-123579],67.12%
5,Fc1ccccc1CNc1ncc(-c2ccsc2)c(-c2nccs2)n1 [TCMDC-125366],77.55%
6,CN(Cc1ccccc1)C1CCCN(c2cc(NC(=O)c3ccc(F)cc3)ccn2)C1 (centres unmarked) [TCMDC-135021],-22.03%
7,Cc1nc(-c2cccc(Nc3ccnc4cc(-c5nccs5)ccc34)c2)no1 [TCMDC-138334],113.3%
8,O=C(Nc1ccc(C(=O)N2CCN(CCN3CCN(c4cccc(C(F)(F)F)c4)CC3)CC2)cc1)c1cc(Cl)cc(Cl)c1 [TCMDC-138146],-60.88%
9,CCN(CC)CCCCCNc1c2ccc(Cl)cc2nc2ccc(OC)cc12 [TCMDC-137514],94.78%
10,Cc1cc(Nc2cccc(C(F)(F)F)c2)nc2ccc(NC(=O)c3ccc(=O)[nH]c3)cc12 [TCMDC-125286],-51.61%
11,COc1ccc(F)cc1-c1ccccc1CNC(=O)CN(C)S(=O)(=O)c1cc(C)cc(Cl)c1C [TCMDC-132302],82.24%
12,CN(c1ncc(-c2cccc(CNCc3ccccc3O)c2)cn1)C1CCCCC1 [TCMDC-133137],-20.17%
13,Cc1cc(-c2ccc(NC(=O)N3CCc4cc(Br)c(N5CCN(C)CC5)cc43)cc2)ccc1C#N [TCMDC-139293],-18.89%
14,C/C=C1\CN2CC[C@H]1C[C@H]2[C@H](O)c1ccnc2ccc(O)cc12 [TCMDC-138272],3.79%
15,Fc1ccc2[nH]cc(CCN3CCC(CNCc4ccccc4)CC3)c2c1 [TCMDC-131984],53.36%
16,OC(CNC1CCCCC1)Cn1c2ccc(Br)cc2c2cc(Br)ccc21 (centres unmarked) [TCMDC-124059],90.2%
17,CC(C)N(Cc1ccccc1)C(=O)CN1C(=O)COc2ccc(S(=O)(=O)N3CCCCCC3)cc21 [TCMDC-124755],-21.1%
18,OCCN1CCN(c2ccc(Nc3ccnc4cc5ccccc5cc34)cc2)CC1 [TCMDC-123915],73.35%
19,Cc1nc(-c2ccc(-c3ccc(C(=O)Nc4ccc5c(c4)C4(CCNCC4)CO5)cc3)c(C)c2)no1 [TCMDC-138993],45.43%
20,N#CCCN1CCN(Cc2cccc(-c3ccc(-c4nc5ccc(C(F)(F)F)cc5[nH]4)cc3)c2)CC1 [TCMDC-133844],-10.1%
21,Cn1ccnc1CCC(=O)Nc1ccc(Cl)cc1C(=O)Nc1ccc(Cl)cc1 [TCMDC-136703],12.32%
22,O=C(Nc1cccc(F)c1)N(Cc1ccc(-c2ccc(CN3CCNCC3)cc2)cc1)C1CCN(Cc2ccccc2)CC1 [TCMDC-139654],96.89%

# — publication PMC4552634, “A New Set of Chemical Starting Points with Plasmodium falciparum Transmission-Blocking Potential for Antimalarial Drug Discovery” (PLoS ONE, 2015)
